Where a name gives a salt, the structure may show the parent alone.

One assay concerns Plasmodium falciparum NF54/iGP1_RE9H ulg8 stage V gametocytes. Put plainly: gametocyte viability (luciferase signal relative to DMSO control) (% of DMSO control); higher = less gametocytocidal activity, active = 50 or less. The settings on record: concentration: 1 µM; exposure time: 72 h. How it is done: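 Synchronous P. falciparum NF54/iGP1_RE9H ulg8 mature stage V gametocytes (day 12) were exposed to Cayman Epigenetics Screening Library compounds at 10 µM or 1 µM for 72 h at 37 °C. Viability was read as RE9H luciferase bioluminescence, normalised to DMSO plate controls (100%); 50 µM methylene blue was the positive control.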
As for `Nc1cc(F)ccc1NC(=O)c1ccc(CNC(=O)/C=C/c2cccnc2)cc1` [Chidamide], the gametocyte viability was 92.7 (inactive).
Turning to `Cn1cccc1C(=O)N1CCc2cc(C(=O)NO)ccc2C1` [HDAC6 Inhibitor], the gametocyte viability was 87 (inactive).
Consider `COc1cc2nc(N3CCCN(C)CC3)nc(NC3CCN(Cc4ccccc4)CC3)c2cc1OC`, for which the gametocyte viability was 71 (inactive).
In the case of `CS(=O)(=O)c1ccc(-c2cnc(NCc3ccco3)n3cnnc23)cc1`, the gametocyte viability was 88.5 (inactive).
Turning to `O=C(O)CCCc1ccccc1` [Sodium 4-Phenylbutyrate], the gametocyte viability is 90.4 (inactive).
Still for that read-out and setting: with `COc1cc(C#N)ccc1S(=O)(=O)Nc1ccc2c(c1)cc(C)c(=O)n2C` the figure was 86.6 (inactive); with `O=c1oc2c(O)c(O)cc3c(=O)oc4c(O)c(O)cc1c4c23` [Ellagic Acid], 101 (inactive).
Same read-out and setting: with `CNCCN(C)Cc1c[nH]nc1-c1ccc(O[C@H]2C[C@H](OCCC3CCOCC3)C2)cc1` the figure was 85.5 (inactive).
On the same count and under the same terms, as for `Cc1nn(C)cc1CN1CCC(c2ccc(C(=O)Nc3ccccc3N)cc2)CC1`, the figure is 86 (inactive); as for `Cc1cc(Nc2ccc(NC(=O)c3ccc(Nc4ccnc5ccccc45)cc3)cc2)nc(N)n1`, 31.4 (active).
For the compound `CCCc1cc2c(N3CCN(C4=NCC(C)(C)S4)CC3)ncnc2s1` [MI-2 (hydrochloride)], the gametocyte viability was 80.6 (inactive).
Still for that read-out and setting: as for `O=C(CCCCCCC(=O)Nc1ccccc1)NO`, the figure is 86.4 (inactive); as for `COc1ccccc1C(=O)Nc1cc2c(cc1N1CCCC1)n(C)c(=O)n2C`, 79.5 (inactive).
Still for that read-out and setting: with `O=C(CCCCCCC(=O)Nc1cccnc1)NO` [Pyroxamide] the figure was 90.7 (inactive); with `Nc1cc(F)ccc1NC(=O)/C=C/c1cnn(C/C=C/c2ccccc2)c1`, 98 (inactive); with `O=C(NCc1ccccc1)c1c(/N=C/c2c(O)ccc3ccccc23)sc2c1CCCC2`, 103 (inactive).
Take `CC(NC(=O)c1ccccc1/N=C/c1c(O)ccc2ccccc12)c1ccccc1` (stereo not given) [Sirtinol]: the gametocyte viability was 102 (inactive).
Still for that read-out and setting: as for `CCCNNC(=O)c1ccc(CNC(=O)/C=C/c2ccccc2)cc1` [HDAC3 Inhibitor], the figure is 83.6 (inactive).
Consider `CCCC(CCC)C(=O)O` [Valproic Acid (sodium salt)], for which the gametocyte viability is 86.9 (inactive).
Still for that read-out and setting: as for `O=C(O)CC[C@H](O)C(=O)O` [L-α-Hydroxyglutaric Acid (sodium salt)], the figure is 92.7 (inactive).

Still in this assay, the particulars now being: concentration: 10 µM; exposure time: 72 h.
Consider `Nc1cc(F)ccc1NC(=O)c1ccc(CNC(=O)/C=C/c2cccnc2)cc1` [Chidamide], for which the gametocyte viability was 93.4 (inactive).
As to `Cn1cccc1C(=O)N1CCc2cc(C(=O)NO)ccc2C1` [HDAC6 Inhibitor], the gametocyte viability was 91.2 (inactive).
Same read-out and setting: with `COc1cc2nc(N3CCCN(C)CC3)nc(NC3CCN(Cc4ccccc4)CC3)c2cc1OC` the figure was 23.3 (active); with `CS(=O)(=O)c1ccc(-c2cnc(NCc3ccco3)n3cnnc23)cc1`, 91.4 (inactive).
In the case of `O=C(O)CCCc1ccccc1` [Sodium 4-Phenylbutyrate], the gametocyte viability is 89.2 (inactive).
The same measure, in the same setting: with `COc1cc(C#N)ccc1S(=O)(=O)Nc1ccc2c(c1)cc(C)c(=O)n2C` the figure was 91.4 (inactive).
On the same count and under the same terms, with `O=c1oc2c(O)c(O)cc3c(=O)oc4c(O)c(O)cc1c4c23` [Ellagic Acid] the figure was 95.3 (inactive); with `CNCCN(C)Cc1c[nH]nc1-c1ccc(O[C@H]2C[C@H](OCCC3CCOCC3)C2)cc1`, 82.4 (inactive).
Consider `Cc1nn(C)cc1CN1CCC(c2ccc(C(=O)Nc3ccccc3N)cc2)CC1`, for which the gametocyte viability is 90.2 (inactive).
Same read-out and setting: as for `Cc1cc(Nc2ccc(NC(=O)c3ccc(Nc4ccnc5ccccc45)cc3)cc2)nc(N)n1`, the figure is 2.18 (active); as for `CCCc1cc2c(N3CCN(C4=NCC(C)(C)S4)CC3)ncnc2s1` [MI-2 (hydrochloride)], 63.3 (inactive); as for `O=C(CCCCCCC(=O)Nc1ccccc1)NO`, 56.2 (inactive).
Same read-out and setting: as for `COc1ccccc1C(=O)Nc1cc2c(cc1N1CCCC1)n(C)c(=O)n2C`, the figure is 65.1 (inactive); as for `O=C(CCCCCCC(=O)Nc1cccnc1)NO` [Pyroxamide], 63.8 (inactive); as for `Nc1cc(F)ccc1NC(=O)/C=C/c1cnn(C/C=C/c2ccccc2)c1`, 91.8 (inactive).
Turning to `O=C(NCc1ccccc1)c1c(/N=C/c2c(O)ccc3ccccc23)sc2c1CCCC2`, the gametocyte viability is 94.2 (inactive).
Take `CC(NC(=O)c1ccccc1/N=C/c1c(O)ccc2ccccc12)c1ccccc1` (stereo not given) [Sirtinol]: the gametocyte viability was 95 (inactive).
Consider `CCCNNC(=O)c1ccc(CNC(=O)/C=C/c2ccccc2)cc1` [HDAC3 Inhibitor], for which the gametocyte viability is 93.8 (inactive).
The same measure, in the same setting: with `CCCC(CCC)C(=O)O` [Valproic Acid (sodium salt)] the figure was 86.4 (inactive); with `O=C(O)CC[C@H](O)C(=O)O` [L-α-Hydroxyglutaric Acid (sodium salt)], 86.7 (inactive).
